# IDE cell activ – human IDE activators in live cells, primary screen, fluorescence polarization, HEK cells, FAbeta-B substrate; Insulin-degrading enzyme (Homo sapiens), P14735; actives 0.073% (n = 340,000); FAbeta-B cleavage; 0% vehicle, 100% cell-free pure enzyme wells; AID 493087, 2011; activation, % at 5.96 µM;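 active means activation above the mean of all tested compounds plus 3 SD, set per screening campaign, cut at about 17% in these data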
# PP1 inh – PP1-alpha phosphatase inhibitors, primary screen, counter-screen for PP5 inhibitor project, biochemical, fluorescence, OMFP substrate, single point; inhibition, % at 6.7 µM; Serine/threonine-protein phosphatase PP1-alpha catalytic subunit (Homo sapiens), P62136; actives 0.9% (n = 320,000); purified PP1alpha;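 active means inhibition above the mean inhibition of all tested compounds plus 3 SD, computed separately for each screening campaign, cut at about 15% in these data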
# Target sequence (P62136 whole entry, looked up): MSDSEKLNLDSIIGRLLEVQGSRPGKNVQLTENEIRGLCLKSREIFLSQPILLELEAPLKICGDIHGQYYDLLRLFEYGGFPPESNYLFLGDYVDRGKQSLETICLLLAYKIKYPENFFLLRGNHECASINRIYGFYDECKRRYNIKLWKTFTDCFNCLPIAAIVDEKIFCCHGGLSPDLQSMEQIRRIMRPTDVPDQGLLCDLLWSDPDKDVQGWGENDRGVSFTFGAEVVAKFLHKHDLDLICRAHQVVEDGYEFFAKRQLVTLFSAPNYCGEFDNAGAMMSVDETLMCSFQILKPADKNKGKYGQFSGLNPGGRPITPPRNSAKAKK
# Exocytosis inh – LAMP-1 surface exposure blockers, TALL-104 cells – cell-based, flow cytometry, MLPCN library, primary screen; TALL-104 LAMP-1 surface exposure; cells stimulated with thapsigargin and PMA; inhibition, % at 10 µM; actives 0.66% (n = 360,000);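 active means inhibition above about 55%, limit read from the data; inconclusive means no clear call, values can overlap the other calls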
# PP5 inh – PP5 phosphatase inhibitors, primary screen, biochemical, fluorescence; actives 0.18% (n = 320,000); inhibition, % at 6.7 µM; purified PP5c, OMFP substrate fluorescence; Serine/threonine-protein phosphatase 5 (Homo sapiens), P53041;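 active means inhibition above the campaign's mean inhibition across all tested compounds plus 3 SD, cut at about 9.5% in these data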
# SKKanGAS inh – S. pyogenes SKKanGAS growth inhibitors in kanamycin, primary screen, streptokinase expression inhibitor project, SKKanGAS strain, BacTiter-Glo luminescence | 6 h | inhibition, % at 7.5 µM | actives 1.3% (n = 300,000);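 active means mean replicate score, as percent of positive control median, at least 50; inconclusive means mean below 50 but one replicate at or above 50; inactive means mean and every replicate below 50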;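 further: strain carries kanamycin resistance gene driven by streptokinase promoter and grows in 40 µg/ml kanamycin; loss of luminescence reflects streptokinase promoter inhibition or plain growth inhibition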
# IDE cell inh – human IDE inhibitors in live cells, primary screen, fluorescence polarization, HEK cells, FAbetaB substrate; inhibition, % at 5.59 µM; FAbetaB cleavage; Insulin-degrading enzyme (Homo sapiens), P14735; actives 0.41% (n = 320,000);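 active means percent inhibition above the average of all tested compounds plus 3 SD, set per screening campaign, cut at about 16% in these data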;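 further: IDE supplied by intact live HEK cells; FP after avidin binding of uncleaved biotin substrate so inhibition keeps polarization high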
# IDE inh confirm – human IDE inhibitors in live cells, confirmation, fluorescence polarization, HEK cells, FAbetaB substrate | FAbetaB cleavage | shares compounds with IDE cell inh | AID 435028, 2010 | actives 51% (n = 1,200) | inhibition, % at 5.59 µM;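 active means mean inhibition across triplicate wells above the cutoff set by the earlier primary insulin-degrading enzyme screen, cut at about 16% in these data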
# HEK293 tox – cytotoxicity in HEK cells, cytotoxicity control for IDE inhibitor project, cell-based, luminescence | shares compounds with IDE cell inh | HEK293 cytotoxicity, ATP luminescence | inhibition, % at 5.59 µM | actives 28% (n = 1,200) | AID 449730, 2010; in the data active means inhibition above about 22%
# Hits are given with their value; 0 = inactive; ? = inconclusive; - = not tested or not shown. Most compounds without a hit are left out; they make up all but 2.8% or so of the library.
SMILES,IDE cell activ,PP1 inh,Exocytosis inh,PP5 inh,SKKanGAS inh,IDE cell inh,IDE inh confirm,HEK293 tox
Cc1c(NS(=O)(=O)c2cccs2)cccc1-c1nc2cccnc2s1,0,0,0,0,0,0,-,-
COc1ccc2[nH]c3c(NCc4ccco4)ncnc3c2c1,-,0,-,0,0,37.9,17.7,0
CCc1sc(C(=O)Nc2nc(-c3ccccn3)cs2)cc1C,0,-,0,-,-,19,0,50
COCCNc1ncnc2c1[nH]c1ccccc12,0,0,0,0,0,17.8,0,0
Cc1ccc(Cl)cc1N1CCN(C(=O)c2ccc3nc[nH]c3c2)CC1,0,0,0,0,0,19,0,0
CCCCN1C(=O)/C(=C/C=C2/CC(C)(C)CN2C)SC1=S,0,0,0,0,0,107,149,28
Cc1cc(C)c2oc(C(=O)Nc3ccc(S(=O)(=O)Nc4nccs4)cc3)cc(=O)c2c1,0,0,0,0,0,22,0,0
Cc1ccccc1-n1c(-c2ccncc2)n[nH]c1=S,0,0,0,0,0,0,-,-
c1ccc(CN2CCN(c3ncnc4c3[nH]c3ccccc34)CC2)cc1,0,0,0,0,0,33.1,17.9,57.9
CCOC(=O)c1cnn(-c2nc(-c3ccc(F)cc3)cs2)c1C(F)(F)F,0,0,0,0,0,0,-,-
COc1cccc(Cl)c1NC(=O)N1CCN(c2cc(C)nc3ccccc23)CC1,0,0,0,0,0,28,22,23
CC(C)c1cc(C(C)C)c(S(=O)(=O)N2c3ccccc3[C@]3(Br)C[C@H]4C(=O)N[C@@H](Cc5ccccc5)C(=O)N4[C@H]23)c(C(C)C)c1,-,-,-,-,0,-,-,-
S=C1NC(c2ccccc2)=CC(c2ccccc2)N1 (stereo not given),-,0,0,0,0,0,-,-
CCOC(OCC)c1cn(Cc2ccc3c(c2)C(=O)c2ccccc2C3=O)nn1,-,0,-,0,0,0,-,-
COc1ccc(N2CCCC2)c(NC(=O)COc2ccccc2Cl)c1,0,0,0,0,0,0,-,-
COc1ccc(N=Cc2oc3ccc4ccccc4c3c2O)cc1,0,0,0,0,0,18.4,29.2,0
CCc1nnc(/N=C/c2c(O)n(-c3ccc(Cl)cn3)c(=O)c3ccccc23)s1,0,0,0,0,0,17.1,0,0
Cn1c(COc2ccccc2O)[n+](C)c2ccccc21,0,0,0,0,0,0,-,-
COc1cc(/C=C(\C#N)c2nc3ccccc3[nH]2)ccc1OC(=O)c1ccco1,0,0,0,0,0,114.3,153.3,0
CN1CCc2c(sc(NC(=O)c3ccc(S(=O)(=O)N4CCCCCC4)cc3)c2C(N)=O)C1,0,0,0,0,0,24.6,0,0
CC(=O)N(Cc1ccccc1)C1CC(=O)N(Cc2ccccc2)C1=O (stereo not given),0,-,0,-,-,-,-,-
COc1ccc(/C=C2\Sc3ccc(C(=O)NCCN4CCCCCC4)cc3N(C)C2=O)cc1,0,0,0,0,0,0,-,-
COc1cc(/C=C(\C#N)c2nc(-c3cc4ccccc4oc3=O)cs2)ccc1O,0,0,0,0,0,0,-,-
CCOC(=O)C1CCN(C(=O)c2ccc3c(=O)n4nc(Nc5ccccc5OC)sc4nc3c2)CC1,-,-,0,-,-,-,-,-
Cc1ccc(OCC(=O)Nc2ccccc2C(=O)N2CCCC2)cc1,0,0,0,0,0,0,-,-
SMILES,IDE cell activ,PP1 inh,Exocytosis inh,PP5 inh,SKKanGAS inh,IDE cell inh,IDE inh confirm,HEK293 tox
CC(=O)O[C@@H]1C[C@H]2C(C)(C)C(=O)C=C[C@]2(C)[C@H]2CC[C@@]3(C)[C@H](c4ccoc4)OC(=O)[C@H]4O[C@]43[C@@]21C,0,0,0,0,0,18.1,0,58.2
CCOC(=O)C1C(=O)C=C(Nc2ccccc2F)CC1c1ccccc1 (stereo not given),0,0,0,0,0,0,-,-
COc1ccc(C(=O)N/N=C/c2ccc3cccc(OCc4ccccc4)c3n2)cc1,0,0,0,0,0,0,-,-
CS(=O)(=O)c1ccc(N)c(SSc2cc(S(C)(=O)=O)ccc2N)c1,0,0,0,0,0,30.4,26.7,0
CC(=O)Oc1ccc(Cl)cc1/C=C/c1cc(OC(C)=O)c2ccccc2n1,-,0,-,0,0,37.0,88.6,0
COc1ccc(-[n+]2c(C)cc(/C=C3\Sc4ccccc4N3C)cc2C)cc1,0,0,60.9,0,0,71.8,105.3,111.5
COc1cccc(C(O)c2ncc(-c3cccc(C(F)(F)F)c3)[nH]2)c1 (stereo not given),-,-,0,-,-,-,-,-
Cc1ccc2c(c1)CCCN2S(=O)(=O)c1cccc(C(=O)Nc2ccccc2C(=O)O)c1,0,0,0,0,0,40.8,23.5,25.6
C=Cc1ccc(CN2CCCN(Cc3ccc(F)cc3)S2(=O)=O)cc1,0,0,0,0,0,0,-,-
Cc1ccn2c(=O)c(NC(=O)c3ccc(Br)o3)c(C)nc2c1,0,0,0,0,0,0,-,-
CC1CCCC(NC(=O)COC(=O)[C@@H](NC(=O)c2ccc(F)cc2)C(C)C)C1C (stereo not given in full),0,-,0,-,-,0,-,-
CC(OC(=O)C1CCN(c2ccc(C(F)(F)F)cn2)CC1)C(=O)Nc1ccc(S(N)(=O)=O)cc1 (stereo not given),0,0,0,0,0,18.2,0,0
CSC1=NSC2=NC(=O)/C(=C\c3coc4ccccc4c3=O)C(=N)N12,0,0,0,0,-,43,46,0
CC(=O)NC(c1ccco1)c1cc(Cl)c2ccccc2c1O (stereo not given),0,0,0,0,-,35.8,0,0
CC(=O)Sc1nc(-c2ccccc2)[nH]c1S(=O)(=O)c1ccc(C)cc1,-,0,-,0,0,17.1,0,0
N#C/C(=C\c1ccc(N2CCCCC2)o1)C(=O)Nc1cccc(Br)c1,0,0,0,0,-,140,79,42
Cc1cnc(CN(C)C(=O)c2ccc3oc(Cc4ccc(Cl)cc4)nc3c2)[nH]1,0,0,0,0,0,0,-,-
CCOC1=C/C(=C/c2c(N)n3nc(CC(=O)N4CCCC4)sc3nc2=O)C=CC1=O,0,0,0,0,0,30.3,38.6,0
CCCCc1cc(=O)oc2cc(OCC(=O)N3CCC(C(N)=O)CC3)ccc12,0,0,0,0,0,18,0,0
OC1(c2cccc(C(F)(F)F)c2)CCN(c2ncnc3c2[nH]c2ccccc23)CC1,0,0,0,0,0,19.4,0,34.5
C[C@@H]1CN([C@@H](C)CO)C(=O)c2cc(Br)cnc2O[C@H]1CN(C)C(=O)C1CC1,-,-,0,-,-,-,-,-
